Experimental data from PubChem BioAssay (EPA / NIEHS).
Records with an inconclusive call do not appear. Activity calls are given as the source filed them. The calls were made as follows: active = hit-call score of the fitted dose curve at least 0.9, where 1 is the maximum; inconclusive = response in the unintended direction; inactive = score below 0.9.

Biological target: Cellular tumor antigen p53 (Homo sapiens) (UniProt P04637)
Experiment: TOX21_p53_BLA_p3_ratio: Tox21 HCT-116 p53 Agonism Beta-lactamase Assay, Ratio, Phase 3 (AID 2283596)
Summary of the method: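 HCT116 p53-bla cells (4000/well) given compound in DMSO (217-fold dilution) after 5 h, incubated 16 h at 37C. CCF4-AM substrate 2 h at room temperature; 460/530 nm emission ratio, gain fitted against DMSO.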

Sequence of Cellular tumor antigen p53 (Homo sapiens) (P04637 whole entry, looked up): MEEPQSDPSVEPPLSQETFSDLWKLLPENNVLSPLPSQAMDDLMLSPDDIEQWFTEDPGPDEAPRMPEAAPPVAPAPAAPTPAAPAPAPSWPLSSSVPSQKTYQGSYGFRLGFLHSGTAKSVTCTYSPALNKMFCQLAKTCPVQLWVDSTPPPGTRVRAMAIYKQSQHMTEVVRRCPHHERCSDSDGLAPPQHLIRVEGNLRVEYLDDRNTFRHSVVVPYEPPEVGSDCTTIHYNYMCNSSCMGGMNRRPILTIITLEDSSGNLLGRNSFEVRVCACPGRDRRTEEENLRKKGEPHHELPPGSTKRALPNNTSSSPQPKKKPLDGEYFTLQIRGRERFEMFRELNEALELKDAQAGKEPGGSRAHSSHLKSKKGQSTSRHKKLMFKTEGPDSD

| Compound | outcome | AC50 |
| --- | --- | --- |
| C[Si](NC1CCCCC1)(NC1CCCCC1)NC1CCCCC1 | inactive |  |
| CC(C[N+](C)(C)C)OC(N)=O (stereo not drawn) | inactive |  |
| CC(C)NNC(=O)c1ccncc1 | inactive |  |
| CC(O)C(CO)C(C)O (stereo not drawn) | inactive |  |
| Cc1ccc2c(n1)Oc1ccc(C(C)C(=O)OCC(=O)N(C)C)cc1C2 (stereo not drawn) | inactive |  |
| C=C[C@]1(C)C[C@@H](OC(=O)CSC(C)(C)CNC(=O)[C@H](N)C(C)C)[C@]2(C)[C@H](C)CC[C@]3(CCC(=O)[C@H]32)[C@@H](C)[C@@H]1O | inactive |  |
| O=C(O)CCCCCCCCCCCBr | inactive |  |
| OCCCNc1ccccc1 | inactive |  |
| CNCCCCOc1ccccc1Cc1ccccc1 | inactive |  |
| OC(CCN1CCCC1)(c1ccccc1)C1CCCCC1 (stereo not drawn) | inactive |  |
| CN(C/C=C/C#CC(C)(C)C)Cc1cccc2ccccc12 | inactive |  |
| O=C[C@H](O)[C@@H](O)[C@@H](O)[C@H](O)CO | inactive |  |
| CC/C=C\C/C=C\C/C=C\C/C=C\C/C=C\CCCC(=O)O | inactive |  |
| Nc1ccc(N=Nc2ccccc2)c(N)c1 | inactive |  |
| COC(=O)c1ccc(C(=O)O)cc1 | inactive |  |
| COc1cc2[nH]c(C)c(CCN3CCN(c4ccccc4)CC3)c2cc1OC | inactive |  |
| COc1cc2c(cc1OC)-c1cc3ccc(OC)c(OC)c3c[n+]1CC2 | inactive |  |
| C1=CC2C3C=CC(C3)C2C1 (stereo not drawn) (tested in a mixture with another compound) | inactive |  |
| OC(CN1CCC(Cc2ccc(F)cc2)CC1)c1ccc(Cl)cc1 (stereo not drawn) | inactive |  |
| O=C(O)CCCCCC(=O)O | inactive |  |

| Compound | outcome | AC50 |
| --- | --- | --- |
| C[S+](C)CCC(N)C(=O)O (stereo not drawn) | inactive |  |
| COc1cc(C)nc(-n2nc(C)cc2OC)n1 | inactive |  |
| CN(C(=O)CCCOc1ccc2[nH]c(=O)ccc2c1)C1CCCCC1 | inactive |  |
| CCN(CC)c1ccc2c(-c3ccc(S(=O)(=O)O)cc3S(=O)(=O)[O-])c3ccc(=[N+](CC)CC)cc-3oc2c1 | inactive |  |
| Cc1cc(C(C)(C)C)c(O)c(C)c1Cn1c(=O)n(Cc2c(C)cc(C(C)(C)C)c(O)c2C)c(=O)n(Cc2c(C)cc(C(C)(C)C)c(O)c2C)c1=O |  | 56.3 µM (active) |
| Cc1nnc(C(C)C)n1C1C[C@H]2CC[C@@H](C1)N2CC[C@@H](NC(=O)C1CCC(F)(F)CC1)c1ccccc1 (stereo partly drawn) | inactive |  |
| Cc1nc2ccccn2c(=O)c1CCN1CCC(C(=O)c2ccc(F)cc2)CC1 | inactive |  |
| CO[C@H]1/C=C/O[C@@]2(C)Oc3c(C)c(O)c4c(O)c(c5c(c4c3C2=O)=NC2(CCN(CC(C)C)CC2)N=5)NC(=O)/C(C)=C\C=C\[C@H](C)[C@H](O)[C@@H](C)[C@@H](O)[C@@H](C)[C@H](OC(C)=O)[C@@H]1C | inactive |  |
| CCCCCCCCS(=O)(=O)Cl | inactive |  |
| CNC(=O)CN(CCN(CCN(CC(=O)[O-])CC(=O)NC)CC(=O)[O-])CC(=O)[O-].O.[Gd+3] | inactive |  |
| C[N+]1(C)CCC(=C(c2ccccc2)c2ccccc2)CC1 | inactive |  |
| CN[C@@H]1[C@H](O)[C@H](NC)[C@H]2O[C@@]3(O)C(=O)C[C@@H](C)O[C@H]3O[C@@H]2[C@H]1O | inactive |  |
| CC(C)(C(=O)O)c1ccc(C(O)CCCN2CCC(C(O)(c3ccccc3)c3ccccc3)CC2)cc1 (stereo not drawn) | inactive |  |
| Cc1cccc(C)c1NC(=O)c1ccccc1C(=O)O | inactive |  |
| CCCCCCCCCCCCI | inactive |  |
| CCCCN(CCCC)CC(O)c1cc(Cl)cc2c1-c1ccc(Cl)cc1/C2=C/c1ccc(Cl)cc1 (stereo not drawn) | inactive |  |
| CC(C)(C)c1ccc(C(=O)CCCN2CCC(OC(c3ccccc3)c3ccccc3)CC2)cc1 |  | 34.6 µM (active) |
| CCCCCCCCCI | inactive |  |
| C[CH2][Ge]([Cl])([CH2]C)[CH2]C | inactive |  |

Tested on: not listed separately
Experiment: TOX21_p53_BLA_p4_viability: Viability Assessment in the Tox21 HCT-116 p53 Agonism Beta-lactamase Assay, Phase 4 (AID 2283597);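 also: hits lower the luminescence signal meaning cytotoxicity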
Summary of the method: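 HCT116 p53-bla cells (4000/well) rested 5 h at 37C, then received compounds in DMSO (217-fold dilution) for 16 h at 37C, 5% CO2. CellTiter-Glo was added after the CCF4-AM read, and luminescence was read after 30 min at room temperature.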

| Compound | AC50 | outcome |
| --- | --- | --- |
| C[Si](NC1CCCCC1)(NC1CCCCC1)NC1CCCCC1 | 88.8 µM (active) |  |
| CC(C[N+](C)(C)C)OC(N)=O (stereo not drawn) |  | inactive |
| CC(C)NNC(=O)c1ccncc1 |  | inactive |
| CC(O)C(CO)C(C)O (stereo not drawn) |  | inactive |
| Cc1ccc2c(n1)Oc1ccc(C(C)C(=O)OCC(=O)N(C)C)cc1C2 (stereo not drawn) |  | inactive |
| C=C[C@]1(C)C[C@@H](OC(=O)CSC(C)(C)CNC(=O)[C@H](N)C(C)C)[C@]2(C)[C@H](C)CC[C@]3(CCC(=O)[C@H]32)[C@@H](C)[C@@H]1O |  | inactive |
| O=C(O)CCCCCCCCCCCBr |  | inactive |
| OCCCNc1ccccc1 |  | inactive |
| CNCCCCOc1ccccc1Cc1ccccc1 | 36.4 µM (active) |  |
| OC(CCN1CCCC1)(c1ccccc1)C1CCCCC1 (stereo not drawn) |  | inactive |
| CN(C/C=C/C#CC(C)(C)C)Cc1cccc2ccccc12 |  | inactive |
| O=C[C@H](O)[C@@H](O)[C@@H](O)[C@H](O)CO |  | inactive |
| CC/C=C\C/C=C\C/C=C\C/C=C\C/C=C\CCCC(=O)O |  | inactive |
| Nc1ccc(N=Nc2ccccc2)c(N)c1 |  | inactive |
| COC(=O)c1ccc(C(=O)O)cc1 |  | inactive |
| COc1cc2[nH]c(C)c(CCN3CCN(c4ccccc4)CC3)c2cc1OC |  | inactive |
| COc1cc2c(cc1OC)-c1cc3ccc(OC)c(OC)c3c[n+]1CC2 |  | inactive |
| C1=CC2C3C=CC(C3)C2C1 (stereo not drawn) (tested in a mixture with another compound) |  | inactive |
| OC(CN1CCC(Cc2ccc(F)cc2)CC1)c1ccc(Cl)cc1 (stereo not drawn) |  | inactive |
| O=C(O)CCCCCC(=O)O |  | inactive |

| Compound | AC50 | outcome |
| --- | --- | --- |
| C[S+](C)CCC(N)C(=O)O (stereo not drawn) |  | inactive |
| COc1cc(C)nc(-n2nc(C)cc2OC)n1 |  | inactive |
| CN(C(=O)CCCOc1ccc2[nH]c(=O)ccc2c1)C1CCCCC1 |  | inactive |
| CCN(CC)c1ccc2c(-c3ccc(S(=O)(=O)O)cc3S(=O)(=O)[O-])c3ccc(=[N+](CC)CC)cc-3oc2c1 |  | inactive |
| Cc1cc(C(C)(C)C)c(O)c(C)c1Cn1c(=O)n(Cc2c(C)cc(C(C)(C)C)c(O)c2C)c(=O)n(Cc2c(C)cc(C(C)(C)C)c(O)c2C)c1=O |  | inactive |
| Cc1nnc(C(C)C)n1C1C[C@H]2CC[C@@H](C1)N2CC[C@@H](NC(=O)C1CCC(F)(F)CC1)c1ccccc1 (stereo partly drawn) |  | inactive |
| Cc1nc2ccccn2c(=O)c1CCN1CCC(C(=O)c2ccc(F)cc2)CC1 |  | inactive |
| CO[C@H]1/C=C/O[C@@]2(C)Oc3c(C)c(O)c4c(O)c(c5c(c4c3C2=O)=NC2(CCN(CC(C)C)CC2)N=5)NC(=O)/C(C)=C\C=C\[C@H](C)[C@H](O)[C@@H](C)[C@@H](O)[C@@H](C)[C@H](OC(C)=O)[C@@H]1C |  | inactive |
| CCCCCCCCS(=O)(=O)Cl |  | inactive |
| CNC(=O)CN(CCN(CCN(CC(=O)[O-])CC(=O)NC)CC(=O)[O-])CC(=O)[O-].O.[Gd+3] |  | inactive |
| C[N+]1(C)CCC(=C(c2ccccc2)c2ccccc2)CC1 |  | inactive |
| CN[C@@H]1[C@H](O)[C@H](NC)[C@H]2O[C@@]3(O)C(=O)C[C@@H](C)O[C@H]3O[C@@H]2[C@H]1O |  | inactive |
| CC(C)(C(=O)O)c1ccc(C(O)CCCN2CCC(C(O)(c3ccccc3)c3ccccc3)CC2)cc1 (stereo not drawn) |  | inactive |
| Cc1cccc(C)c1NC(=O)c1ccccc1C(=O)O |  | inactive |
| CCCCCCCCCCCCI |  | inactive |
| CCCCN(CCCC)CC(O)c1cc(Cl)cc2c1-c1ccc(Cl)cc1/C2=C/c1ccc(Cl)cc1 (stereo not drawn) |  | inactive |
| CC(C)(C)c1ccc(C(=O)CCCN2CCC(OC(c3ccccc3)c3ccccc3)CC2)cc1 |  | inactive |
| CCCCCCCCCI |  | inactive |
| C[CH2][Ge]([Cl])([CH2]C)[CH2]C |  | inactive |
